# Measured values: PubChem BioAssay (NCATS)
# Calls of active or inactive are those of the source. Entries that show only a call come without a potency. Calls follow the shape of the dose curve; as a rule, active = well fitted activation curve with a large enough effect; inconclusive = small, poorly fitted or top-dose-only effect; inactive = no such curve, though single readings can be large or run the other way.
# Target: Cytochrome P450 3A4 (Homo sapiens) (UniProt P08684)
# Test: qHTS Assay for Activators of Cytochrome P450 3A4 (AID 885); also: nearly all actives have a fitted effect of over 65% in size
# Conditions: recombinant CYP3A4, Luciferin-PPXE luminescence, 60 min; series mostly up to 57.1 µM
# Procedure: NIH Molecular Libraries Screening Centers Network [MLSCN]
# NIH Chemical Genomics Center [NCGC]
# The P450 gene superfamily is involved in the metabolism and clearance of xenobiotics. This assay used human CYP3A4 to measure the dealkylation of luciferin-6' phenylpiperazinylyl (Luciferin-PPXE; […]) to luciferin. The luciferin is then measured by luminescence after the addition of a luciferase detection reagent. Luciferin-PPXE concentration in the assay was equal to its KM for CYP3A4. Inhibitors and some substrates limit the production of luciferin, and decrease measured luminescence; activators increase the production of luciferin and luminescence.
# NCGC Assay Protocol Summary:
# Two uL of enzyme and substrate mix (final concentrations: 20nM CYP3A4, 25uM Luciferin-PPXE, 200mM KPO4) were dispensed into a white, solid bottom 1536-well microtiter plate. 23nL of compound was transferred by a pin tool. The plate was incubated at RT for 10 min. Two uL of an NADPH regeneration solution (Promega supplied reagent) was dispensed and the reaction was allowed to continue for 60 min at RT. Then the reaction was stopped by reconstituted luciferin detection buffer. After another 20 min of incubation the plate was read on the ViewLux (Perkin Elmer) at 60 sec exposure and 2x2 binning. This protocol was carried out with Promega-Glo reagents and further information can be found at http://www.promega.com/tbs/tb325/tb325.pdf. Data were normalized to the to AC100 inhibition (57 uM ketoconazole).
# Keywords: P450, CYP2D6, Luciferase, MLSMR, MLSCN, NIH Roadmap, qHTS, NCGC
# Potency is read from the fitted curve at half-maximal effect.
# Chain of Cytochrome P450 3A4 (Homo sapiens) (P08684 whole entry, looked up): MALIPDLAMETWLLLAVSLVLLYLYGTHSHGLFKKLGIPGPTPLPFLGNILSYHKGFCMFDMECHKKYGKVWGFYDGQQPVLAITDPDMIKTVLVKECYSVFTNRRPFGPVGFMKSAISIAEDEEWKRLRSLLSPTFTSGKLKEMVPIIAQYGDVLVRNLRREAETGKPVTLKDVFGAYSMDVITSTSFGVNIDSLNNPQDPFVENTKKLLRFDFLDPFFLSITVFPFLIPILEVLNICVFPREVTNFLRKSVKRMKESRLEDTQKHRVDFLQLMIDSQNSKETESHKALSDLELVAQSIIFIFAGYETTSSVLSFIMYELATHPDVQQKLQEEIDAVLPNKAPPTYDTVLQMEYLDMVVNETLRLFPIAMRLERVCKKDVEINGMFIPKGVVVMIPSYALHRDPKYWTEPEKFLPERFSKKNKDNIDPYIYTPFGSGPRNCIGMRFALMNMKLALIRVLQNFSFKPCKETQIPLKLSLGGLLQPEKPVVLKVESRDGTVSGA
row,Compound,Potency
1,COc1cccc(Nc2ncc3nc(-c4ccc(Cl)cc4)c(=O)n(CCC#N)c3n2)c1,inactive
2,C[C@@H](CN(C)C)CN1c2ccccc2CCc2ccccc21,inactive
3,CS(=O)(=O)Nc1cccc(-c2nccc(-n3ccnc3)n2)c1,inactive
4,CN(C)C(=O)c1ccc(-c2ccc3ncnc(NCc4ccccc4)c3c2)cc1,inactive
5,COc1cccc(Nc2ncc3nc(-c4cccs4)c(=O)n(-c4ccccc4)c3n2)c1,inactive
6,O=C(Oc1ccccc1)N1CCC2(CC1)CCN(c1cccc(-c3ccccc3)c1)CC2,7.94 µM (active)
7,COc1ccc2[nH]cc(CCNc3cc(-c4ccc(C(=O)N(C)C)cc4)ncn3)c2c1,inactive
8,Fc1ccc(Nc2nc(-c3ccoc3)nc3ccccc23)cc1,inactive
9,O=C(c1cc(C(F)(F)F)cc(C(F)(F)F)c1)N1CCC2(CCCN(Cc3ccncc3)C2)CC1,inactive
10,O=C(c1cccc(F)c1)N1CCC2(CC1)CCN(c1ccccn1)CC2,3.16 µM (active)
11,O=C(c1cnccn1)N1CCC2(CC1)CCN(c1ccccn1)CC2,15.8 µM (active)
12,COc1ccc(Oc2ncc3nc(-c4cc(F)cc(F)c4)c(=O)n(C)c3n2)cc1,inactive
13,COc1ccccc1CNc1ncnc2ccc(-c3ccc4c(c3)OCO4)cc12,inactive
14,CN1CCN(c2ncncc2-c2ccccc2Cl)CC1,inactive
15,COc1ccc2[nH]cc(CCNc3ncncc3-c3ccc(C(=O)N(C)C)cc3)c2c1,inactive
16,O=C(Nc1cccc(F)c1)N1CC[C@@]2(CCCN(C(=O)c3cc(C(F)(F)F)cc(C(F)(F)F)c3)C2)C1,inactive
17,O=c1c(-c2cccs2)nc2cncnc2n1-c1ccccc1,inactive
18,O=C(c1ccco1)N1CCC2(CCN(Cc3ccccc3)CC2)CC1,20 µM (active)
19,COCCn1c(=O)c(-c2cn(C)c3ccccc23)nc2cncnc21,inactive
20,Cc1cnc(CNc2ncncc2-c2ccc3c(c2)OCO3)cn1,inactive

row,Compound,Potency
1,CS(=O)(=O)Nc1cccc(-c2ccc3ncnc(NCc4cccs4)c3c2)c1,inactive
2,COc1ccc2[nH]cc(CCNc3nc(-c4ccoc4)nc4ccccc34)c2c1,inactive
3,CN(Cc1ccco1)c1nc(-c2ccoc2)nc2ccccc12,inactive
4,Cc1cccc(CNc2cc(-c3ccc(N(C)C)cc3)ncn2)c1,inactive
5,c1cncc(-c2cc(NCc3cccs3)ncn2)c1,inactive
6,N#CCCn1c(=O)c(-c2cccs2)nc2cnc(Nc3ccccc3)nc21,inactive
7,O=c1c(-c2ccc(Cl)cc2)nc2cnc(N3CCOCC3)nc2n1CCc1ccccc1,15.8 µM (active)
8,O=C(c1csnn1)N1CCC2(CCCN(c3ccc(-c4ccccc4)cc3)C2)CC1,inactive
9,CCNc1ncc2nc(-c3cc(F)cc(F)c3)c(=O)n(-c3ccccc3)c2n1,inactive
10,CC(=O)NCCNc1ncncc1-c1ccccc1CN(C)C,inactive
11,COc1ccc(CNc2ncnc3ccc(-c4ccoc4)cc23)c(OC)c1,inactive
12,c1ccc(Nc2ncnc3ccc(-c4ccoc4)cc23)cc1,inactive
13,Cn1cc(-c2nc3cnc(N4CCOCC4)nc3n(CCC#N)c2=O)c2ccccc21,inactive
14,CNc1nc(-c2cccnc2)nc2ccccc12,inactive
15,COc1cccc(Nc2ncc3nc(CCc4ccccc4)c(=O)n(Cc4cccs4)c3n2)c1,inactive
16,O=C(c1cccc(F)c1)N1CCC2(CCCN(c3ccc(-c4ccccc4)cc3)C2)CC1,inactive
17,COc1ccccc1-c1nccc(NCc2ccccc2)n1,inactive
18,N#Cc1cccc(-c2cc(NCc3cccnc3)ncn2)c1,inactive
19,O=C(Nc1ccccc1)N1CCCC2(CCN(C(=O)c3cnccn3)CC2)C1,inactive
20,Cc1cnc(CNc2cc(-c3cccc(C#N)c3)ncn2)cn1,inactive
